The record followed here is PubChem BioAssay (NCATS).

Inconclusive results are not listed. Active and inactive are the calls of the source. Unless noted, calls come from the whole dose curve.

Test [1] can be described thus: Primary qHTS for inhibitors of SARS-S pseudo-typed particle cell entry (AID 1479145). Note: nearly all actives have a fitted effect of over 45% in size. A general note: Quantitative high-throughput screening tests each substance at several concentrations.
Test [2] is described as follows: Primary qHTS for Huh7 cytotoxicity: counterscreen for inhibitors of MERS-S pseudotyped particle cell entry (AID 1479147).
The nature of test [3]: Primary qHTS for inhibitors of MERS-S pseudo-typed particle cell entry (AID 1479149). Note: nearly all actives have a fitted effect of over 60% in size. Note: potency is the fitted concentration of half-maximal effect.
A short description of test [4]: Primary qHTS for Vero E6 cytotoxicity: counterscreen for inhibitors of SARS-S pseudo-typed particle cell entry (AID 1479150).
The nature of test [5]: Primary qHTS for inhibitors of La Crosse Virus (LACV) - induced cell death in SH-SY5Y cells (AID 1508616; active = well fitted curve in the direction sought with a large enough effect; an effect the other way counts as inactive or inconclusive;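 note: top concentration of the series differs between compounds; higher means more rescue of cells from virus-induced death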). A digest of the protocol: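 Screening measures cell viability in LACV-infected SH-SY5Y cultures. Compound was added before virus (0.01 MOI), and ATP was detected by luminescence 6 days later.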
Test [6] has as its target Calcium and integrin-binding protein 1 (Homo sapiens) (UniProt Q99828). Nature of the test: Primary qHTS for Identification of Calcium Integrin Binding Protein 1 (CIB1) Competitor (AID 1508620; active = well fitted curve in the direction sought with a large enough effect; an effect the other way counts as inactive or inconclusive; note: top concentration of the series differs between compounds). A digest of the protocol: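 Fluorescence polarization competition: GST-tagged CIB1 (1 uM final) preincubated with compound 15 min at room temperature, then FITC-labelled alphaIIb peptide (100 nM final) added. After 15 min at room temperature, polarization read at Ex 480/Em 540.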

Test [7] is described as follows: Primary qHTS for small molecule stabilizers of the endoplasmic reticulum resident proteome: Secreted ER Calcium Modulated Protein (SERCaMP) assay (AID 1508630; active = well fitted curve in the direction sought with a large enough effect; an effect the other way counts as inactive or inconclusive). A digest of the protocol:
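The SH-SY5Y reporter protocol was run at 3 concentrations up to 38.3 uM (primary) or 11 concentrations (follow-up): 16 h compound, 100 nM thapsigargin for 4 h, then extracellular luciferase luminescence.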

Calcium and integrin-binding protein 1 (Homo sapiens), sequence (Q99828 whole entry, looked up): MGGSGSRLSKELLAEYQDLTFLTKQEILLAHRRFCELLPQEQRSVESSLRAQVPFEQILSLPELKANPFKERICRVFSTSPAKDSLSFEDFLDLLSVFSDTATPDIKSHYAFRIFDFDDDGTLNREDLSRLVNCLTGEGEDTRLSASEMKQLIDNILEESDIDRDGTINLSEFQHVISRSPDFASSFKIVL

Regarding `CCOC(=O)c1ncn2c1CN(C)C(=O)c1cc(F)ccc1-2`, the Potency entry in test [1], in test [2], in test [3] and in test [4] was “inactive” each time.

Consider `Oc1ccc(Cl)cc1Cc1ccccc1`, for which the Potency entry in test [5] and in test [6] was “inactive” in each case. For the same compound, in test [7], the result was inactive.

With `CCOc1ccccc1OCCN[C@H](C)Cc1ccc(OC)c(S(N)(=O)=O)c1`, the Potency entry in test [2], in test [3] and in test [4] was “inactive” each time.

Turning to `CN(C)CCOC(C)(c1ccccc1)c1ccccn1` (configuration not stated), the Potency entry in test [2], in test [3] and in test [4] was “inactive” each time.

Turning to `Cc1cn([C@H]2C[C@H](N=[N+]=[N-])[C@@H](CO)O2)c(=O)[nH]c1=O`, the Potency entry in test [2], in test [3] and in test [4] was “inactive” each time.

Consider `CC(c1cc2ccccc2s1)N(O)C(N)=O` (configuration not stated), for which the Potency result in test [2], in test [3] and in test [4] was “inactive” in each case.

In the case of `COc1cc(NC(C)CCCN)c2ncccc2c1` (configuration not stated), the Potency result in test [2], in test [3] and in test [4] was “inactive” throughout.

On to `O=C1CCc2ccc(OCCCCN3CCN(c4cccc(Cl)c4Cl)CC3)cc2N1`, for which the Potency result in test [2] and in test [4] was “inactive” throughout. In test [3], the Potency was 11.2 µM (active).

For `CCOC(=O)[C@H](CCc1ccccc1)N[C@@H](C)C(=O)N1Cc2cc(OC)c(OC)cc2C[C@H]1C(=O)O`, the Potency entry in test [2], in test [3] and in test [4] was “inactive” in each case.

Regarding `Cc1cc2c(s1)Nc1ccccc1N=C2N1CCN(C)CC1`, the Potency result in test [2], in test [3] and in test [4] was “inactive” each time.

On to `O=C1[C@H](CC[C@H](O)c2ccc(F)cc2)[C@@H](c2ccc(O)cc2)N1c1ccc(F)cc1`, for which the Potency result in test [2], in test [3] and in test [4] was “inactive” each time.

With `CCCCS(=O)(=O)N[C@@H](Cc1ccc(OCCCCC2CCNCC2)cc1)C(=O)O`, the Potency entry in test [2], in test [3] and in test [4] was “inactive” each time.

Take `CC(C)C1CCC(C(=O)N[C@H](Cc2ccccc2)C(=O)O)CC1` (some centres not stated): the Potency entry in test [2], in test [3] and in test [4] was “inactive” each time.

Regarding `CN(C)c1ccc(O)c2c1C[C@H]1C[C@H]3[C@H](N(C)C)C(=O)C(C(N)=O)=C(O)[C@@]3(O)C(=O)C1=C2O`, the Potency result in test [2], in test [3] and in test [4] was “inactive” throughout.

For the compound `COc1ccccc1OCC(O)CN1CCN(CC(=O)Nc2c(C)cccc2C)CC1` (configuration not stated), the Potency entry in test [2], in test [3] and in test [4] was “inactive” in each case.

For the compound `Cc1ccsc1C(=CCCN1CCC[C@@H](C(=O)O)C1)c1sccc1C`, the Potency result in test [2], in test [3] and in test [4] was “inactive” each time.

Turning to `CN(C)CCc1c[nH]c2ccc(C[C@H]3COC(=O)N3)cc12`, the Potency entry in test [2], in test [3] and in test [4] was “inactive” in each case.
